The record followed here is PubChem BioAssay.

Unmarked numbers belong to inactive results. For some of these results: Potency and affinity values are given separately. Activity calls are given as the source filed them. Unless noted, the rule behind the calls is not given here.

A short description of assay [1]: antimalarial activity against Dd2 strain (AID 2302;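 active = growth inhibition above 50% at the single 2 µM test dose, taken to imply half-maximal potency below 2 µM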;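 note: 0% = DMSO untreated growth and 100% = chloroquine plus artemisinin killed control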). The following applies: P. falciparum Dd2 in RBCs, LDH growth readout, 72 h; at 2 µM; hits give high values.
Assay [2] is described as follows: HepG2 cytotoxicity, primary screen, cytotoxicity control for P. falciparum antimalarial project, cell-based, ATP luminescence (AID 2303;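 active = inhibition above 50%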;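 note: 0% = DMSO wells and 100% = digitonin-killed cells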). The following applies: HepG2 viability, 24-48 h, at 10 µM, hits give high values.
Assay [3] has as its target L-lactate dehydrogenase (Plasmodium falciparum (isolate CDC / Honduras)) (UniProt Q27743). The experiment in a line: PfLDH activity inhibition – cell lysate, 3D7 strain, counter-screen for P. falciparum growth inhibition project (AID 2304).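 Note: 0% = vehicle and 100% = reference inhibitor.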 As to conditions: P. falciparum 3D7 crude extract, LDH APAD/NBT absorbance; at 2 µM; hits give high values. A general note: Counterscreens check selectivity or assay interference.

Assay [4] can be described thus: inhibition of 3D7 malaria parasite growth – strain 3D7 (AID 2306).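 Note: 0% = DMSO wells and 100% = chloroquine plus artemisinin control wells.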 As to conditions: P. falciparum 3D7 erythrocytic growth, LDH absorbance, 72 h; at 2 µM; hits give high values.
Assay [5] deals with Calcium-dependent protein kinase 1 (Plasmodium falciparum (isolate 3D7)) (UniProt P62344). Put plainly: PfCDPK1 kinase inhibitors, biochemical, TCAMS library (AID 1159585; cut-off not given, nearly all actives have IC50 up to about 0.98 µM;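 note: inhibitors leave more ATP so luminescence rises with inhibition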). As to conditions: recombinant PfCDPK1, Kinase-Glo ATP depletion luminescence.
Sequence of Calcium-dependent protein kinase 1 (Plasmodium falciparum (isolate 3D7)) (P62344 whole entry, looked up): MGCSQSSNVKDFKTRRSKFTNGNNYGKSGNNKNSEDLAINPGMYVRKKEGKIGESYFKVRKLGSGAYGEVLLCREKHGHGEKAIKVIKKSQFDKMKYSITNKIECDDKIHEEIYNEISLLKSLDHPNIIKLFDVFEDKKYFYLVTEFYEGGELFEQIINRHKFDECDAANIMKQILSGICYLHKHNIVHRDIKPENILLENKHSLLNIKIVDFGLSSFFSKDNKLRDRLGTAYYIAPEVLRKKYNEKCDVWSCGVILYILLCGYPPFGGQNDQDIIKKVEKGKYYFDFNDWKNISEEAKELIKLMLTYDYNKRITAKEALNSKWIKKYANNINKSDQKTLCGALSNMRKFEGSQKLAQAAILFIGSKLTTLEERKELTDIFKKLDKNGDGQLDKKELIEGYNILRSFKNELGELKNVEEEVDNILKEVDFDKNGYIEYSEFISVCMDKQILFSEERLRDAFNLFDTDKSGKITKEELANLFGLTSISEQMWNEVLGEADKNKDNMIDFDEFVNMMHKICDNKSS
Assay [6] has as its target Plasmodium falciparum protein kinase 6 (PK6, PF3D7_1337100) (UniProt Q8IDW1). The experiment in a line: PfPK6 kinase inhibitors, biochemical, TCAMS library (AID 1159586). The following applies: recombinant PfPK6, Kinase-Glo ATP depletion luminescence. In general terms: Kinase-Glo reads ATP consumption through a luciferase reaction.
The target of assay [7] is Protein kinase 7 (PK7), Plasmodium falciparum 3D7 (PF3D7_0213400) (UniProt Q7YTF7). Put plainly: inhibition of Plasmodium PK7 catalytic activity – biochemical, TCAMS antimalarial set, Kinase-Glo luminescence (AID 1159587). The following applies: recombinant PfPK7, Kinase-Glo ATP depletion luminescence.
Sequence of Protein kinase 7 (PK7), Plasmodium falciparum 3D7 (PF3D7_0213400) (Q7YTF7 1-343): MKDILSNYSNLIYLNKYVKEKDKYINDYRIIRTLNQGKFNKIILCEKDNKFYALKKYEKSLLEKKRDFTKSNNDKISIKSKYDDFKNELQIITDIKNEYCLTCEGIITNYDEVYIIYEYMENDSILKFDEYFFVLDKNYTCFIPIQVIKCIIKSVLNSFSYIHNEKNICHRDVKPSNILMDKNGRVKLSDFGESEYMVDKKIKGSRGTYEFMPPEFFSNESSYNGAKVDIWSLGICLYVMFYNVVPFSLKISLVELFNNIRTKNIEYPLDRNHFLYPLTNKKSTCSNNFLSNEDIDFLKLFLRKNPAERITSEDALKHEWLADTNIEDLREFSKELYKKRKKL
Assay [8] addresses Calcium-dependent protein kinase 4 (Plasmodium falciparum (isolate 3D7)) (UniProt Q8IBS5). Put plainly: PfCDPK4 kinase inhibitors, biochemical, TCAMS library (AID 1159588; cut-off not given, nearly all actives have IC50 up to about 0.91 µM). The following applies: recombinant PfCDPK4, Kinase-Glo ATP depletion luminescence.

Sequence of Plasmodium falciparum protein kinase 6 (PK6, PF3D7_1337100) (Q8IDW1 1-305): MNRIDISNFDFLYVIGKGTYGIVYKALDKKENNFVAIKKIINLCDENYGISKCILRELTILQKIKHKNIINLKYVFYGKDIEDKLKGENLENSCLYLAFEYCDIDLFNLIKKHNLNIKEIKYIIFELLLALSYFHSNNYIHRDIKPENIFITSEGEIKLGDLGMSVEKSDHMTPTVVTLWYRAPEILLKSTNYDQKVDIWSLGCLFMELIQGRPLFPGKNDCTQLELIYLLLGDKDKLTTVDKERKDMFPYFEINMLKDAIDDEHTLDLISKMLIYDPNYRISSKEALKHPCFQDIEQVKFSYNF
Sequence of Calcium-dependent protein kinase 4 (Plasmodium falciparum (isolate 3D7)) (Q8IBS5 whole entry, looked up): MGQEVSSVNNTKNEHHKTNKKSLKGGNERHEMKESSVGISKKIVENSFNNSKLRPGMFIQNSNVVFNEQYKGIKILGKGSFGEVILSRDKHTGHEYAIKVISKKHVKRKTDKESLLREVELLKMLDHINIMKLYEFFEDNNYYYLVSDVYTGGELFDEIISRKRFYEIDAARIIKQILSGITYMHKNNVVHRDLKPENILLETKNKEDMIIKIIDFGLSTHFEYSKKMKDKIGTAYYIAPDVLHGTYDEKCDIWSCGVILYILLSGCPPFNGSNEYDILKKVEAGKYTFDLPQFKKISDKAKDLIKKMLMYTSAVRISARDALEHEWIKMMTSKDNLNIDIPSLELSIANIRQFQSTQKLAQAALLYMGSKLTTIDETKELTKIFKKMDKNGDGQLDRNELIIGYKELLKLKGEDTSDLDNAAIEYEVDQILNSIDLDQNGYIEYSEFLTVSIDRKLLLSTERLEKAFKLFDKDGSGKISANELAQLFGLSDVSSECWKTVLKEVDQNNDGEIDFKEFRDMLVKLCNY
Sequence of L-lactate dehydrogenase (Plasmodium falciparum (isolate CDC / Honduras)) (Q27743 whole entry, looked up): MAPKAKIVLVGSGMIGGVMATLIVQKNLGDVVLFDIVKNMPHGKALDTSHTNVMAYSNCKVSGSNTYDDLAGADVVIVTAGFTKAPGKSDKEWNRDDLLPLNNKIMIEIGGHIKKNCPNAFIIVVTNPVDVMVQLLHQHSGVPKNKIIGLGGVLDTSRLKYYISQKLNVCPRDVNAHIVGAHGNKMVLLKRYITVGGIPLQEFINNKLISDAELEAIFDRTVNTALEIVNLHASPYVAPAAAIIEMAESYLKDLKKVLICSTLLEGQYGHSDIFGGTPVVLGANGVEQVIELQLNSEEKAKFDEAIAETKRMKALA

With `CC1(C)N=C(N)N=C(N)N1CCc1ccccc1`, the figures for the growth inhibition in assay [1] and in assay [4] were -1% and 93% (active), respectively. Moreover, the inhibition in assay [2] was 50% (active); in assay [3] it was -4%. The outcome in assay [5], in assay [6], in assay [7] and in assay [8] was inactive.
As for `Cc1ccc2nc(N(CCCn3ccnc3)C(=O)C=Cc3cccs3)sc2c1`, the growth inhibition in assay [1] is 57% (active); in assay [4] it was 100% (active). The results for the inhibition in assay [2] and in assay [3] were 22% and 0%, respectively. The result in assay [5], in assay [6], in assay [7] and in assay [8] was inactive.
Turning to `COc1ccc2c(c1)ncn2-c1cc(OCc2ccncc2Br)c(C(N)=O)s1`, the growth inhibition in assay [1] was 50% (active); in assay [4], 95% (active). The inhibition in assay [2] was 14%; in assay [3], -2%. Further, the result in assay [5], in assay [6], in assay [7] and in assay [8] was inactive.
`COc1ccc(-c2nc3nc4ccccc4cc3[nH]2)c(OCC(O)CNC(C)C)c1` (stereo not given): the growth inhibition in assay [1] was 96% (active); in assay [4], 98% (active). Further, the inhibition in assay [2] is 19%; in assay [3], -1%. The outcome in assay [5], in assay [6], in assay [7] and in assay [8] was inactive.
Regarding `COc1cc(NC(=O)/C=C/c2ccccc2OC(F)(F)F)cc(OCCN2CCCCC2)c1`, the growth inhibition in assay [1] was 6%; in assay [4], 96% (active). Also, the inhibition is 25% in assay [2] and 0% in assay [3]. Besides, the result in assay [5], in assay [6], in assay [7] and in assay [8] was inactive.
As to `O=C(/C=C/c1ccc(Cl)c(Cl)c1)NCCCCCN1CCC(NC(=O)Nc2cc(Cl)cc(Cl)c2)CC1`, the results for the growth inhibition in assay [1] and in assay [4] were 5% and 94% (active), respectively. The inhibition in assay [2] was 98% (active); in assay [3], -8%. In addition, the result in assay [5], in assay [6], in assay [7] and in assay [8] was inactive.
As for `COc1ccc(CNCc2cccc(-c3cccc(-c4nc5c(C)cccc5[nH]4)c3)c2)cc1`, the figures for the growth inhibition in assay [1] and in assay [4] were 60% (active) and 102% (active), respectively. The inhibition is 31% in assay [2] and -4% in assay [3]. The outcome in assay [5], in assay [6], in assay [7] and in assay [8] was inactive.
`COc1ccc(CCNC(C)Cc2ccc(C(=O)Nc3ccc(CC(C)NCCc4cccc(Cl)c4)cc3)cc2)cc1` (stereo not given): the growth inhibition was 89% (active) in assay [1] and 101% (active) in assay [4]. Besides, the inhibition in assay [2] is 99% (active); in assay [3], -10%. In addition, the result in assay [5], in assay [6], in assay [7] and in assay [8] was inactive.
For `O=C(Nc1cccc(C(F)(F)F)c1)Nc1ccc2nonc2c1`, the growth inhibition is 76% (active) in assay [1] and 98% (active) in assay [4]. In addition, the values for the inhibition in assay [2] and in assay [3] were -4% and 5%, respectively. In addition, the outcome in assay [5], in assay [6], in assay [7] and in assay [8] was inactive.
For the compound `FC(F)(F)COc1ccc2ccccc2c1CNCCCCCCNCc1c(OCC(F)(F)F)ccc2ccccc12`, the growth inhibition was 95% (active) in assay [1] and 101% (active) in assay [4]. The inhibition is 99% (active) in assay [2] and 2% in assay [3]. Also, the outcome in assay [5], in assay [6], in assay [7] and in assay [8] was inactive.
On to `O=C(N[C@@H](CC1CCCCC1)C(=O)NCCc1ccc(Cl)c(Cl)c1)c1ccc(O)c(-c2ccc(Cl)c(Cl)c2)c1`, for which the growth inhibition is 99% (active) in assay [1] and 100% (active) in assay [4]. In addition, the inhibition is -11% in assay [2] and -2% in assay [3]. Besides, the result in assay [5], in assay [6], in assay [7] and in assay [8] was inactive.
As to `COc1cc2nc(N3CCC(CNC(=O)c4ccc(-c5ccccc5)cc4)CC3)nc(N)c2cc1OC`, the growth inhibition is 92% (active) in assay [1] and 93% (active) in assay [4]. For the same compound, the inhibition was 11% in assay [2] and -1% in assay [3]. Further, the outcome in assay [5], in assay [6], in assay [7] and in assay [8] was inactive.
Consider `CCOc1cc(C(=O)Nc2cccnc2)cc(Br)c1OCCC(C)C`, for which the growth inhibition is 51% (active) in assay [1] and 88% (active) in assay [4]. The results for the inhibition in assay [2] and in assay [3] were 4% and 1%, respectively. Further, the result in assay [5], in assay [6], in assay [7] and in assay [8] was inactive.
For `Cc1c(C(=O)Nc2cc(Sc3ccc(F)cc3)cc([N+](=O)[O-])c2)sc2ncn(Cc3ccccc3F)c(=O)c12`, the growth inhibition in assay [1] is 45%; in assay [4] it was 98% (active). The inhibition in assay [2] is 2%; in assay [3], 5%. Besides, the result in assay [5], in assay [6], in assay [7] and in assay [8] was inactive.
With `CCC1N=C(N)N=C(N)N1OCCCOc1c(Cl)cc(Cl)cc1Cl` (stereo not given), the growth inhibition in assay [1] was 96% (active); in assay [4], 95% (active). The inhibition in assay [2] is 67% (active); in assay [3], 2%. The outcome in assay [5], in assay [6], in assay [7] and in assay [8] was inactive.
Consider `NC1CCN(c2nc(NCCCc3ccc(O)cc3)nc(NCc3cccc4ccccc34)n2)CC1`, for which the values for the growth inhibition in assay [1] and in assay [4] were 2% and 102% (active), respectively. Also, the inhibition in assay [2] is 12%; in assay [3] it was 6%. Further, the result in assay [5], in assay [6], in assay [7] and in assay [8] was inactive.
For the compound `COc1ccc(-c2ccc(NC(=O)c3cccs3)cc2)cc1CN1CCCN(C)CC1`, the growth inhibition in assay [1] was 30%; in assay [4], 100% (active). Moreover, the inhibition was 31% in assay [2] and 4% in assay [3]. For the same compound, the outcome in assay [5], in assay [6], in assay [7] and in assay [8] was inactive.
With `CCN(CC)S(=O)(=O)c1ccc(C(C)NC(=O)c2ccccc2COc2ccccc2)cc1` (stereo not given), the growth inhibition in assay [1] was 89% (active); in assay [4], 100% (active). Also, the inhibition in assay [2] was -3%; in assay [3] it was 4%. Further, the result in assay [5], in assay [6], in assay [7] and in assay [8] was inactive.
As for `COc1ccc(-c2cccc(NC(=O)c3cccc(C#N)c3)c2)cc1CN1CCCN(C)CC1`, the growth inhibition in assay [1] was 99% (active); in assay [4], 101% (active). Besides, the figures for the inhibition in assay [2] and in assay [3] were 22% and -4%, respectively. In addition, the result in assay [5], in assay [6], in assay [7] and in assay [8] was inactive.
Turning to `CC1CCCC(NCc2c(O)ccc3ccccc23)C1` (stereo not given), the figures for the growth inhibition in assay [1] and in assay [4] were 25% and 93% (active), respectively. For the same compound, the inhibition in assay [2] was 10%; in assay [3] it was 1%. Further, the result in assay [5], in assay [6], in assay [7] and in assay [8] was inactive.

One may read the inhibition as the relative decrease from the control value, in per cent.
